Potency data for 12 compounds are collected here from PubChem BioAssay (NCATS).

SMILES strings stand for the structures. Inconclusive results are not listed. Values without a mark were called inactive. Calls of active or inactive are those of the source. Calls come from the whole dose curve; as a rule, active = well fitted curve in the direction sought with a large enough effect; inconclusive = small, poorly fitted or top-dose-only effect, or another doubt; inactive = no such curve, though single readings can be large; an effect the other way counts as inactive or inconclusive.

The nature of experiment [1]: qHTS of pediatric cancer cell lines to identify multiple opportunities for drug repurposing: Primary screen for RD cells (AID 1347104). Note: nearly all actives have a fitted effect of over 55% in size. Note: potency is the fitted concentration of half-maximal effect. In a few lines: (§1)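 Cells plated at 500-1,000/well in growth medium, compounds added after 5 h. MIPE tested at 11 points (from 0.78 nM), NPC at 8 points (from 0.59 nM). CellTiter-Glo luminescence after 48 h; concentration-response curves from primary screen.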
(In general: Quantitative high-throughput screening tests each substance at several concentrations.)

A short description of experiment [2]: qHTS of pediatric cancer cell lines to identify multiple opportunities for drug repurposing: Primary screen for Rh41 cells (AID 1347108). Note: nearly all actives have a fitted effect of over 70% in size. Note: potency is the fitted concentration of half-maximal effect. In a few lines: as §1
Experiment [3] can be described thus: qHTS of pediatric cancer cell lines to identify multiple opportunities for drug repurposing: Primary screen for control Hh wild type fibroblast cells (AID 1347106).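 Note: series mostly up to about 46 µM; a drop in luminescence marks cytotoxicity and a rise apparent proliferation; nearly all actives have a fitted effect of over 55% in size.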 In outline: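 Viability after 48 h compound treatment at 37C, 500-1,000 cells/well, read as ATP luminescence with CellTiter-Glo. Primary screens used 11-point (MIPE, 0.78 nM-46 µM) or 8-point (NPC, 0.59 nM-46 µM) final concentrations; follow-up screens used 11-point dilutions.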

A short description of experiment [4]: qHTS of pediatric cancer cell lines to identify multiple opportunities for drug repurposing: Primary screen for Rh30 cells (AID 1347107). Note: series mostly up to about 46 µM; nearly all actives have a fitted effect of over 75% in size. In outline:
(§2)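 Cells (500-1,000/well) rested 5 h, then received compounds for 48 h; metabolically active cells were measured by CellTiter-Glo luminescence. Final concentrations spanned up to 46 µM (MIPE, 11-point) or 0.59 nM-46 µM (NPC, 8-point) in primary screens, 11-point in follow-ups.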

Experiment [5] can be described thus: qHTS of pediatric cancer cell lines to identify multiple opportunities for drug repurposing: Confirmatory screen for NB1643 cells (AID 1347109). Note: nearly all actives have a fitted effect of over 45% in size. Note: potency is the fitted concentration of half-maximal effect. In outline: as §2
Experiment [6] in a line: qHTS of pediatric cancer cell lines to identify multiple opportunities for drug repurposing: Confirmatory screen for A673 cells (AID 1347110).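 Note: cells exposed to compound for 48 h before the viability read; nearly all actives have a fitted effect of over 65% in size.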 Note: potency is the fitted concentration of half-maximal effect. In a few lines: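 Cells plated at 500-1,000/well were treated five hours later with multi-point dilutions up to 46 µM final. After two days, CellTiter-Glo was added and luminescence read.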
Experiment [7] can be described thus: qHTS of pediatric cancer cell lines to identify multiple opportunities for drug repurposing: Confirmatory screen for BT-12 cells (AID 1347112). Note: nearly all actives have a fitted effect of over 55% in size. Note: potency is the fitted concentration of half-maximal effect. In a few lines: as §2
The nature of experiment [8]: qHTS of pediatric cancer cell lines to identify multiple opportunities for drug repurposing: Confirmatory screen for LAN-5 cells (AID 1347113). Note: nearly all actives have a fitted effect of over 65% in size. Note: potency is the fitted concentration of half-maximal effect. In outline:
as §2

A short description of experiment [9]: qHTS of pediatric cancer cell lines to identify multiple opportunities for drug repurposing: Confirmatory screen for NB-EBc1 cells (AID 1347115).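 Note: cells exposed to compound for 48 h before the viability read; nearly all actives have a fitted effect of over 45% in size.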 Note: potency is the fitted concentration of half-maximal effect. In outline: as §2
Experiment [10] can be described thus: qHTS of pediatric cancer cell lines to identify multiple opportunities for drug repurposing: Confirmatory screen for BT-37 cells (AID 1347117). Note: nearly all actives have a fitted effect of over 55% in size. Note: potency is the fitted concentration of half-maximal effect. In outline:
as §2

Experiment [11] in a line: qHTS of pediatric cancer cell lines to identify multiple opportunities for drug repurposing: Confirmatory screen for MG 63 (6-TG R) cells (AID 1347119). Note: nearly all actives have a fitted effect of over 55% in size. Note: potency is the fitted concentration of half-maximal effect. In a few lines:
as §2

The nature of experiment [12]: qHTS of pediatric cancer cell lines to identify multiple opportunities for drug repurposing: Confirmatory screen for control Hh wild type fibroblast cells (AID 1347121). Note: nearly all actives have a fitted effect of over 70% in size. Note: potency is the fitted concentration of half-maximal effect. In outline:
as §2

Experiment [13] in a line: qHTS of pediatric cancer cell lines to identify multiple opportunities for drug repurposing: Confirmatory screen for RD cells (AID 1347124).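 Note: potency is the fitted concentration of half-maximal effect; cells exposed to compound for 48 h before viability readout; nearly all actives have a fitted effect of over 65% in size.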 In a few lines:
as §2

Experiment [14] can be described thus: qHTS of pediatric cancer cell lines to identify multiple opportunities for drug repurposing: Confirmatory screen for Saos-2 cells (AID 1347127). Note: nearly all actives have a fitted effect of over 60% in size. Note: potency is the fitted concentration of half-maximal effect. In a few lines: as §2
The nature of experiment [15]: qHTS of pediatric cancer cell lines to identify multiple opportunities for drug repurposing: Confirmatory screen for OHS-50 cells (AID 1347128). Note: potency is the fitted concentration of half-maximal effect. In outline:
as §2

Experiment [16] is described as follows: qHTS of pediatric cancer cell lines to identify multiple opportunities for drug repurposing: Primary screen for MG 63 (6-TG R) cells (AID 1347105). Note: nearly all actives have a fitted effect of over 50% in size. Note: potency is the fitted concentration of half-maximal effect. In outline: as §1
Experiment [17] in a line: qHTS of pediatric cancer cell lines to identify multiple opportunities for drug repurposing: Confirmatory screen for DAOY cells (AID 1347114). Note: potency is the fitted concentration of half-maximal effect; nearly all actives have a fitted effect of over 65% in size. In a few lines: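 Viability measured as metabolically active cells via CellTiter-Glo luminescence following 48 hours of compound exposure, 11-point dilutions in confirmatory testing. 500-1,000 cells/well plated 5 hours before dosing; controls were DMSO and 2.3 µM bortezomib.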

Experiment [18] in a line: qHTS of pediatric cancer cell lines to identify multiple opportunities for drug repurposing: Confirmatory screen for TC32 cells (AID 1347118). In outline:
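Luminescent ATP read-out (CellTiter-Glo) of metabolically active TC32 cells after 48 h exposure. Concentration-response curves came from 11-point (MIPE, 0.78 nM–46 µM) or 8-point (NPC, 0.59 nM–46 µM) primary titrations; follow-up used 11 points.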

Experiment [19] is described as follows: qHTS of pediatric cancer cell lines to identify multiple opportunities for drug repurposing: Confirmatory screen for U-2 OS cells (AID 1347122). In outline:
as §2

The nature of experiment [20]: qHTS of pediatric cancer cell lines to identify multiple opportunities for drug repurposing: Confirmatory screen for Rh41 cells (AID 1347123).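 Note: potency is the fitted concentration of half-maximal effect; 48 h compound exposure; nearly all actives have a fitted effect of over 60% in size.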 In a few lines: as §2

In the case of `CC(=O)Nc1ccn(C2COC(COC(=O)c3ccccc3)O2)c(=O)n1` (stereo not drawn), the Potency result in [1] and in experiment [2] was “inactive” in each case.

On to `C/C=C(/C(=C/C)c1ccc(OC(C)=O)cc1)c1ccc(OC(C)=O)cc1`, for which the Potency result in experiment [1] and in [2] was “inactive” each time.

As for `Cc1ccccc1C(=O)N1CC/C(=N\OS(=O)(=O)O)c2ccc(Cl)cc21`, the Potency result in experiment [1], in experiment [3], in experiment [4] and in experiment [2] was “inactive” in each case.

With `CCCCCCCCCCCCCCCC[n+]1ccccc1`, the Potency in experiment [1] is 13.3 µM (active); in experiment [2], 11.9 µM (active).

In the case of `O=P(O)(O)OCC(O)CO` (stereo not drawn), the Potency entry in experiment [1] and in [2] was “inactive” each time.

Take `CC(=O)O[C@@H]1C(=O)O[C@@H]2[C@H]1OC(=O)[C@@H]2OC(C)=O`: the Potency entry in experiment [1], in experiment [4], in [2], in experiment [5], in experiment [6] and in [7] was “inactive” throughout. For the same compound, the Potency result in experiment [8], in experiment [9], in [10], in experiment [11], in experiment [12] and in [14] was “inactive” throughout. Also, the Potency result in [15] is “inactive”. Also, the Potency in experiment [13] was 1.17 µM (active).

For the compound `Oc1ccc(CCNCCCCCCNCCc2ccccc2)cc1O`, the Potency result in [16], in experiment [3] and in experiment [4] was “inactive” each time.

Turning to `O=C(COCCOCCOCC(=O)Nc1c(I)cc(I)c(C(=O)O)c1I)Nc1c(I)cc(I)c(C(=O)O)c1I`, the Potency entry in [1], in experiment [3] and in experiment [2] was “inactive” in each case.

Regarding `CCCCCCCCCCCCCCCC[N+](C)(C)Cc1ccccc1`, the Potency in experiment [16] is 26.6 µM (active).

For `Nc1ccc2cc3ccc(N)cc3nc2c1`, the Potency in experiment [1] was 21.1 µM (active); in experiment [5] it was 7.37 µM (active); in experiment [6] it was 7.37 µM (active); in [7], 16.5 µM (active); in [8] it was 8.27 µM (active); in experiment [17], 9.27 µM (active). Also, the Potency in experiment [9] is 13.1 µM (active); in experiment [10], 11.7 µM (active); in experiment [18] it was 9.27 µM (active); in experiment [11], 23.3 µM (active); in experiment [19], 9.27 µM (active); in experiment [20], 5.85 µM (active). For the same compound, the results for the Potency in [13] and in experiment [15] were 5.22 µM (active) and 20.8 µM (active), respectively.

For the compound `CC(CCc1ccc2c(c1)OCO2)NN` (stereo not drawn), the Potency result in experiment [1], in experiment [3], in experiment [4] and in experiment [2] was “inactive” in each case.

In the case of `Cc1cc(OCCOCC[N+](C)(C)Cc2ccccc2)ccc1C(C)(C)CC(C)(C)C`, the Potency in experiment [1] is 18.8 µM (active); in [5] it was 8.27 µM (active); in experiment [6], 1.04 µM (active); in [7], 13.1 µM (active); in experiment [8], 9.27 µM (active); in experiment [17], 11.7 µM (active). Besides, the Potency was 16.5 µM (active) in experiment [9]; 10.4 µM (active) in experiment [10]; 2.93 µM (active) in experiment [18]; 9.27 µM (active) in experiment [11]; 20.8 µM (active) in [12]; 23.3 µM (active) in [19]. Moreover, the Potency in experiment [20] was 7.37 µM (active); in [13], 10.4 µM (active); in [14], 7.37 µM (active); in [15] it was 14.7 µM (active). In experiment [3], the Potency result was “inactive”.
